PubChem BioAssay (Tox21)
Records with an inconclusive call do not appear. The source made the active and inactive calls. Unless noted, the call rests on the fitted dose curve.

Legend:
[1] = qHTS assay to identify small molecule agonists of the NFkB signaling pathway - cell viability counter screen (AID 1159515); further: series mostly up to about 61 µM; nearly all actives have a fitted effect of over 55% in size
How it was run: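 Viability in NFkB-bla ME-180 cells was measured by CellTiter-Glo luminescence, 30 min room temperature, in wells already treated 5 hr with compounds and read for reporter FRET.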

[2] = qHTS assay to identify small molecule agonists of the endoplasmic reticulum stress response signaling pathway - cell viability counter screen (AID 1159517);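 further: HeLa cells carrying an ER stress response element beta-lactamase reporter; series mostly up to about 61 µM; nearly all actives have a fitted effect of over 50% in size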
How it was run: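 HeLa cells carrying an ESRE-driven beta-lactamase reporter receive compound for 5 hr at 37 C. Cell viability is then gauged with CellTiter-Glo by luminescence, 30 min at room temperature.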

[3] = qHTS assay to identify small molecule antagonists of the retinoid-related orphan receptor gamma (ROR-gamma) signaling pathway - cell viability counter screen (AID 1159520; active means well fitted curve in the direction sought with a large enough effect in the repeat runs; an effect the other way counts as inactive or inconclusive; further: nearly all actives have a fitted effect of over 50% in size)
How it was run: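 Cytotoxicity was read from cellular ATP (CellTiter-Glo luminescence) after 16 hr at 37 C with 1 uM doxycycline induction. The inducer was added 2 hr after compound transfer to Tet-on ROR gamma CHO cells.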

[4] = qHTS assay to identify small molecule agonists of the AP-1 signaling pathway - cell viability counter screen (AID 1159525); further: nearly all actives have a fitted effect of over 55% in size
How it was run: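 Luminescent ATP readout (Cell Titer Glo, 30 min RT), normalised to DMSO and tetra n-octyl ammonium bromide controls. Cells were ME-180 AP-1-bla in 0.5% dialyzed FBS Opti-MEM, with a 5 h, 37 °C compound exposure.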

[5] = qHTS assay to identify small molecule agonists of the AP-1 signaling pathway (AID 1159526)
[6] = molecular target: Retinoic acid receptor RXR-alpha (Homo sapiens) (UniProt P19793); test: qHTS assay to identify small molecule agonists of the RXR signaling pathway (AID 1159527); further: nearly all actives have a fitted effect of over 35% in size; further: potency means the concentration at half of the fitted maximal effect
Chain of Retinoic acid receptor RXR-alpha (Homo sapiens) (P19793 whole entry, looked up): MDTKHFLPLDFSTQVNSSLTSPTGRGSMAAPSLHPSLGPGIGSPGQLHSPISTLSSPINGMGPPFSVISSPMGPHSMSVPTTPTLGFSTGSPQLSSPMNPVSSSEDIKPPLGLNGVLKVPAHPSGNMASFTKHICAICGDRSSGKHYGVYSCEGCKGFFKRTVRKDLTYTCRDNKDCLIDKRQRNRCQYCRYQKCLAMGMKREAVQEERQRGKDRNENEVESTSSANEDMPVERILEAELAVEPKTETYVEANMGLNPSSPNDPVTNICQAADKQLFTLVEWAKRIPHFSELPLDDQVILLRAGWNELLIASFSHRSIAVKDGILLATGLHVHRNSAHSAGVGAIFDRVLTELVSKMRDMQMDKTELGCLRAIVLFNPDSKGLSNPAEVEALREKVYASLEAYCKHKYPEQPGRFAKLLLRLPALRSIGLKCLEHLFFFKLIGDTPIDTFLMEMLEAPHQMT
How it was run: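 16 hr incubation of compound-treated RXR-alpha-UAS-bla HEK 293T cells (2% charcoal-stripped FBS, 37 C) preceded a 2 hr room-temperature LiveBLAzer FRET substrate step and blue/green fluorescence measurement.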

[7] = qHTS assay to identify small molecule antagonists of the vitamin D receptor (VDR) signaling pathway - cell viability counter screen (AID 743225; active means well fitted curve in the direction sought with a large enough effect in the repeat runs; an effect the other way counts as inactive or inconclusive; further: nearly all actives have a fitted effect of over 50% in size)
How it was run: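 Parallel cytotoxicity test: VDR-UAS-bla HEK 293T, 3 nM (final) 1-alpha,25-dihydroxyvitamin D3 with test compound, 16 h, 37C. Endpoint is CellTiter-Glo luminescence in the same wells.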

[8] = qHTS assay to identify small molecule agonists of the endoplasmic reticulum stress response signaling pathway (AID 1159516; active means well fitted activation curve with a large enough effect in the signal ratio in the repeat runs, not every such curve was filed as active; the % refers to the signal ratio)
How it was run: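 ER stress element reporter (bla) in HeLa. 1,500 cells/well, overnight attachment; 5 hr compound; 2 hr RT substrate; dual-emission fluorescence.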

[9] = molecular target: Nuclear receptor ROR-gamma (Homo sapiens) (UniProt P51449); test: qHTS assay to identify small molecule antagonists of the retinoid-related orphan receptor gamma (ROR-gamma) signaling pathway (AID 1159521; active means well fitted curve in the direction sought with a large enough effect in the repeat runs; an effect the other way counts as inactive or inconclusive;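 further: CHO cells with doxycycline inducible ROR-gamma driving an RORE luciferase reporter; top concentration of the series differs between compounds; nearly all actives have a fitted effect of over 50% in size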)
How it was run: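 Decreased RORE-driven luciferase luminescence indicates antagonism. Tet-on RORγ CHO cells received compound, then 1 uM final doxycycline 2 h later; signal read after 16 h incubation.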

Measured: Potency

CN(C1CCCCC1)S(=O)(=O)c1ccccc1N
not listed: [7] | [8] | [9]
inactive: all other assays above

CO[Si](CCCS)(OC)OC
not listed: [4]
inactive: all other assays above

O=C(O)CCNC(=O)c1ccccc1
not listed: [3] | [7]
inactive: all other assays above

OC(CCN1CCCCC1)(c1ccccc1)c1ccccc1
inactive: all assays above

CCOC(=O)C(=O)c1csc(NC=O)n1
inactive: all assays above

C[CH2][Ge]([Cl])([CH2]C)[CH2]C
not listed: [4]
inactive: all other assays above

Cc1ccccc1C
not listed: [7] | [8]
inactive: all other assays above

Cc1ccccc1N1CCN(CCc2nnc3n2CCCC3)CC1
inactive: all assays above

CC(CC(=O)O)CC(C)(C)C (configuration not stated)
inactive: all assays above

C[C@@H]1C[C@H]2[C@@H]3C[C@H](F)C4=CC(=O)C=C[C@]4(C)[C@@]3(F)[C@@H](O)C[C@]2(C)[C@@]1(O)C(=O)CO
inactive: all assays above

C=C(C)[C@@H]1CC[C@@H](C)C[C@@H]1O
inactive: all assays above

CC(C)(CO)[C@@H](O)C(=O)NCCCO
not listed: [4] | [7]
inactive: all other assays above

CC(=O)N(CC(O)CO)c1c(I)c(C(=O)NCC(O)CO)c(I)c(C(=O)NCC(O)CO)c1I (configuration not stated)
inactive: all assays above

Nc1cc(Cl)cc(S(=O)(=O)O)c1O
not listed: [4] | [7]
inactive: all other assays above

c1ccc(CNc2ncnc3nc[nH]c23)cc1
inactive: all assays above

O=C1OC(=O)c2ccccc21
not listed: [4] | [7]
inactive: all other assays above

SCCSCCS
not listed: [7]
inactive: all other assays above

Cc1cc(O)c2c(c1)C(=O)c1cccc(O)c1C2=O
not listed: [4]
inactive: all other assays above

Nc1ccnc(=O)[nH]1
not listed: [7]
inactive: all other assays above

Cc1cccc(Nc2ccncc2S(=O)(=O)NC(=O)NC(C)C)c1
not listed: [8]
inactive: all other assays above

C=C(C)C(=O)OC
not listed: [4]
inactive: all other assays above

CCN(CC)C(=O)C1CN2CCc3cc(OC)c(OC)cc3C2CC1OC(C)=O (configuration not stated)
not listed: [7]
inactive: all other assays above

CC(C)=CC(C)(C)C
not listed: [7]
inactive: all other assays above

O=C(O)/C=C/c1ccccc1
not listed: [8]
inactive: all other assays above

O=C(O)c1c(Cl)ccc(Cl)c1Cl
active: [6] 15.5 µM
inactive: all other assays above

CCNC(=O)NCCCOc1cccc(CN2CCCCC2)c1
not listed: [7]
inactive: all other assays above

CC(=O)Nc1ncc([N+](=O)[O-])s1
not listed: [3] | [7]
inactive: all other assays above
